Source: PubChem BioAssay (The Scripps Research Institute Molecular Screening Center)
Compounds with a hit are over-represented: about 3.5% of the library has one in this group of screens.
GPR151 ag: activates the human receptor GPR151. Q8TDV0. PathHunter beta-arrestin GPR151 cells, luminescence. activation, % at 11.2 µM. actives 1% (n = 650,000). AID 1508602; in the data active means activation above about 4.9%;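 further: 0% = median of compound wells and 100% = cells with positive control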
MITF inh: inhibitors of human MITF. AlphaScreen MITF homodimerization, bead proximity signal. inhibition, % at 2.6 µM. actives 0.91% (n = 650,000). AID 1259374; in the data active means inhibition above about 50%;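 further: 0% = vehicle wells with protein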
TEAD-YAP inh: TEAD-YAP interaction inhibition. actives 1.4% (n = 640,000). inhibition, % at 9.12 µM. HEK-TIYL cells, TEAD-Gal4/YAP UAS-luciferase luminescence; in the data active means inhibition above about 32%;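 further: 0% = median of test compound wells and 100% = reference inhibitor wells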
FBW7 activator: activators of human E3 ligase FBW7 | normalized activity (activation), % at 26.1 µM | Q969H0 | AlphaScreen FBW7–phospho-cyclin E peptide binding, activator screen | actives 0.13% (n = 650,000); in the data active means normalized activity above about 1.9%;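 further: purified mutant Fbw7 with reduced substrate affinity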
Target sequence (Q969H0 whole entry, looked up): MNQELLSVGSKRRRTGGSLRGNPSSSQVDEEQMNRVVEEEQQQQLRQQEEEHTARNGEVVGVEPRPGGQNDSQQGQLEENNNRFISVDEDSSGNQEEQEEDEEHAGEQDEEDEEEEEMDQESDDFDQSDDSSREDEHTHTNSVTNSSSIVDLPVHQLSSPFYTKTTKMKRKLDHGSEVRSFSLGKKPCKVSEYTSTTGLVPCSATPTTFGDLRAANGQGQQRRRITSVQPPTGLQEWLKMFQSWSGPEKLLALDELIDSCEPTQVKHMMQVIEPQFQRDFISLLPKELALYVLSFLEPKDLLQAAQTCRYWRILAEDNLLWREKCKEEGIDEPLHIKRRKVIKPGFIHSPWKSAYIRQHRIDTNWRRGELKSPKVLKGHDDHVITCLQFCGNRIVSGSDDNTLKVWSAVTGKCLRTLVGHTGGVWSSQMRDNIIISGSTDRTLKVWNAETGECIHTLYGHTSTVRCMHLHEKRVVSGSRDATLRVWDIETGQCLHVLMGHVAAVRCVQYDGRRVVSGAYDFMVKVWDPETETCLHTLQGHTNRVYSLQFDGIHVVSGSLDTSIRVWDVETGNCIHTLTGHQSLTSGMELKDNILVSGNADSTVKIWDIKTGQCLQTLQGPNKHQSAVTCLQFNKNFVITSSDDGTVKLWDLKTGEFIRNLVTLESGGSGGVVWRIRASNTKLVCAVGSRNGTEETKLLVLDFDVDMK
GPR151 confirm: confirmation of human GPR151 activators; shares compounds with GPR151 ag; GPR151 PathHunter beta-arrestin cells, luminescence, 90 min; % of EA-reagent control over plate median; activation, % at 11.2 µM; 6,700 tested, under 10 active; AID 1508609;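 active means mean percent activation across replicates above the confirmation screen cutoff of 4.91%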
GPR119 counter: counter-screen for GPR151 activators: effect on human GPR119 | shares compounds with GPR151 ag | GPR119 PathHunter beta-arrestin cells, luminescence, 90 min; 0 = compound-well median, 100 = enzyme-acceptor control | activation, % at 11.2 µM | actives 0.3% (n = 6,700) | AID 1508611;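 active means mean percent activation in the counterscreen above 29.09%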;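 further: counterscreen on off-target GPR119 to flag nonselective hits from the GPR151 activator screen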
The depositor's hits bear a star; / = not tested or not shown.

SMILES	GPR151 ag	MITF inh	TEAD-YAP inh	FBW7 activator	GPR151 confirm	GPR119 counter
Cc1ccc(CNc2ncnc3c2c(-c2ccccc2)cn3-c2ccc(Cl)cc2)cc1	8.4*	-11	-1	0	0	-2
Cc1cc(C)c(C(=O)CC2(O)C(=O)Nc3ccc(Cl)cc32)c(C)c1 (stereo not drawn)	-2	13	5	0	/	/
COc1ccc(/C=C2\C(=O)N(c3ccc(Cl)c(C(=O)O)c3)N=C2C)cc1OC	5.7*	2	-6	0	0	11
CC[C@@H](Cn1nc(-c2ccc(F)c(F)c2)ccc1=O)NC(=O)c1cnn2cccnc12	0	0	0	0	/	/
Cc1ccc(C(=O)Nc2ccc([N+](=O)[O-])cc2)c(Cl)c1	15*	8	-44	0	1	6
O=C(Nc1ccc(Cl)c(-c2nc3ccccc3o2)c1)c1ccccc1Br	5.9*	-7	-7	0	0	10
Cc1nc(C)n(-c2ccc(Nc3nccc(-c4noc(C)c4-c4cnn(C)c4)n3)cc2)n1	2	-7	-8	0	/	/
O=C(CCCC(=O)OCC(=O)c1ccc(Cl)c([N+](=O)[O-])c1)Nc1ccccc1Cl	5.1*	-1	3	0	0	6
COc1ccc(C(=O)NC2CC2)cc1OC1CCN(C2CCCCCC2)CC1	0	3	0	0	/	/
NC(=O)N/N=C\c1cn(-c2ccccc2)nc1-c1ccc2ccccc2c1	1	1	-18	0	/	/
C=CCn1cc(/C=c2\sc3n(c2=O)C(c2ccc(OC)cc2)C(C(=O)OCC)=C(C)N=3)c2ccccc21 (stereo not drawn)	5.0*	-8	-2	0	-1	-18
COC(=O)c1cccc(NC(=O)C2COc3ccccc3O2)c1 (stereo not drawn)	5.0*	-12	-49	0	-1	-12
c1nc(NCc2ccc(CN3CCOCC3)cc2)c2c3c(sc2n1)CCC3	6.3*	-1	33*	0	1	-6
Cc1cc(=O)[nH]c(SCC(=O)Nc2ccc(Br)cn2)n1	-1	13	-2	0	/	/
COc1ccc(-c2cc3nc(C)c(CCC(=O)N4CCOCC4)c(C)n3n2)c(OC)c1	1	-10	8	0	/	/
CCOC(=O)c1c(NC(=O)C(C)Sc2nnc(CNC(=O)c3ccc(Cl)cc3Cl)n2C)sc2c1CCCCC2 (stereo not drawn)	0	-7	0	0	/	/
COCCn1c(=O)c(=O)n(CC(=O)N2CCc3ccccc32)c2cc(C(F)(F)F)ccc21	-1	11	4	0	/	/
COc1ccc2ccc(OC)c(/C=C3\NC(=O)N(Cc4ccc(Cl)cc4)C3=O)c2c1	4.9*	7	0	0	0	6
Cc1ccc(NC(=O)CN(C)S(=O)(=O)c2ccc(Br)cc2)cc1Cl	9.5*	18	4	0	2	-3
CN(C)CCC(Oc1ccc(F)cc1)c1ccc(S(C)(=O)=O)cc1 (stereo not drawn)	5.6*	34	6	0	0	10
COc1ccc(CNC(=O)C2CC(=O)N(c3ccc(F)cc3)C2)cc1 (stereo not drawn)	0	-1	6	0	/	/
Cc1ccc(Nc2ccc3nonc3c2[N+](=O)[O-])cc1C	0	6	1	0	/	/
COc1ccc(-c2cccc(C(=O)NCc3cccc(C(F)(F)F)c3)n2)cc1	2	-1	9	0	/	/
Cc1cccn2c(CN3CCN(c4ccncc4)CC3)c(C(=O)N3CCCCC3)nc12	5.2*	-11	8	0	0	5
CCOC(=O)Cn1c(C(=O)OCC)cc2oc(C)cc21	-2	1	-1	0	/	/
SMILES	GPR151 ag	MITF inh	TEAD-YAP inh	FBW7 activator	GPR151 confirm	GPR119 counter
CC(=O)c1cccc(NC(=O)N2CCN(c3nc4ccccc4n3CC(C)C)CC2)c1	0	3	-1	0	/	/
COc1cc(C(c2cc(Cl)c3cccnc3c2O)N2CCCC2)cc(OC)c1OC (stereo not drawn)	1	37	16	-1	/	/
COCCOC(=O)C1=C(C)NC(C)=C(C#N)C1c1ccccc1OC(F)F (stereo not drawn)	-1	-1	9	0	/	/
CN1C(=O)[C@H]2CN(C(=O)c3ccccc3)CCN2C(=O)[C@@H]1Cc1ccccc1	5.3*	9	-11	0	0	12
c1coc(CNc2c(-c3ccco3)nc3cnccn23)c1	1	4	-15	0	/	/
Cc1cc(C(=O)NN2CCOCC2)c(C)o1	7.6*	8	3	0	0	7
Cc1ccc(C)c(NC(=O)CN(C)S(=O)(=O)c2cnc[nH]2)c1	0	4	1	0	/	/
Cc1ccccc1NC(=S)NCc1cccnc1	8.3*	5	10	0	1	2
CCOc1ccc(-n2nc(C(=O)NCc3ccc(F)cc3)c3ccccc3c2=O)cc1	6.4*	1	0	0	0	1
CCc1nnc2n1N(C(C)=O)C(c1ccc(Cl)cc1)=C(C(C)=O)S2	0	2	19	0	/	/
CC(=O)c1ccc(N2CCN(C(=O)Nc3cccc(F)c3)CC2)cc1	11*	-12	-10	0	0	-3
CCOC(=O)N1CCC(Nc2nncc(-c3ccc(OC)cc3)n2)CC1	10*	-3	11	0	0	1
COc1c2occc2c(OC)c2c(=O)cc(C(F)(F)C(F)(F)F)oc12	5.3*	10	6	0	0	5
CSCCNC(=O)CCC1(Cc2ccccc2)CCC(=O)N1 (stereo not drawn)	1	2	-26	0	/	/
CC(C(=O)OCC(=O)NCc1ccco1)N1C(=O)c2ccccc2C1=O (stereo not drawn)	-1	-4	-2	0	/	/
COc1ccccc1N(CCC#N)C(=O)CCl	0	4	18	0	/	/
COc1ccc(C)cc1Nc1ncnc2c1c(-c1ccccc1)cn2-c1ccc(F)cc1	2	7	4	0	/	/
CCOc1ccc(OCCCNCCO)cc1	-2	18	13	0	/	/
Cn1c(=O)n(CC(=O)NCc2ccc(F)cc2)c2cccnc21	10*	0	-20	0	0	0
COc1ccc(C2(CC(=O)N3CC[C@@H](O)C3)CC(=O)N(CCC(C)C)C2=O)cc1 (stereo partly drawn)	6.7*	2	8	1	0	3
CCOc1ccccc1-c1nnc(SCC(=O)NCc2ccccc2)o1	6.9*	8	2	0	0	11
COc1ccc(N2C(=O)NC(=O)/C(=C/c3cccc(C(F)(F)F)c3)C2=O)cc1	-2	14	-3	0	/	/
Cc1ccc(CS(=O)(=O)CCC(=O)NCCN(C)Cc2ccccc2)cc1	7.7*	14	-3	0	0	-1
CCOc1ccc(-n2c(C)cc(C(=O)COc3ccccc3C(N)=O)c2C)cc1	3	6	-2	0	/	/
O=S(=O)(c1ccc(Cl)cc1)N1CCN(C2CCN(Cc3ccccc3)CC2)CC1	-1	2	-5	0	/	/
COc1ccc(CC(=O)NCc2ccco2)cc1	4	8	8	0	/	/
